From PubChem BioAssay AID686978 (National Center for Advancing Translational Sciences (NCATS), 2013)
The campaign covered roughly 420,000 compounds. About 64,000 (15%) were called active. About 27% were inconclusive and are not listed. The call rests on the fitted dose curve; in most records, active means well fitted inhibition curve with a large enough effect; inconclusive means small, poorly fitted or top-dose-only effect; inactive means flat fitted curve, though single readings scatter. These entries were drawn from the full list.

Experiment: qHTS for Inhibitors of human tyrosyl-DNA phosphodiesterase 1 (TDP1): qHTS in cells in absence of CPT; further: nearly all actives have a fitted effect of over 55% in size
Conditions: DT40 Tdp1-/- hTDP1 cells, no CPT, ATP luminescence, 48 h; activity change, negative = growth inhibition: at 46.2 µM (top of the series)
Description: Human tyrosyl-DNA phosphodiesterase 1 (TDP1) is a novel repair gene, and we propose to use it as a new target for anticancer drug development. TDP1 is not an essential protein, but under treatment with topoisomerase I poison (camptothecin: CPT), TDP1 works as a critical factor for cell survival. To directly identify novel TDP1 inhibitors active in a cellular environment, we have knocked-out the Tdp1 gene in chicken DT40 cells (Tdp1-/-) and generated a complemented counterpart cells that contains a stable transfection of the human TDP1 gene (Tdp1-/-;hTDP1 cells). For the primary screen, Tdp1-/-;hTDP1 cells will be exposed to small molecules in the presence or absence of CPT, and their growth kinetics will be evaluated after 48 hours by measuring ATP activity. […] The hit compounds will then be evaluated in the presence or absence of CPT using Tdp1-/- cells. […] In tertiary assays, biochemical gel-based assays will be used to assess whether the hit compounds specifically target TDP1.
To this end, we have screened this cell line against the MLSMR in two primary screens. In one screen we add CPT and in the other we screen in the absence of CPT; this AID represents the screen where CPT was absent.
NIH Chemical Genomics Center [NCGC]
NIH Molecular Libraries Probe Centers Network [MLPCN]
Assay Submitter (PI): Yves Pommier, NCI
DT40-hTDP1 cells without 20 nM Camptothecin (add 20 microL of DMSO in 1 L of cell culture medium) were dispensed at 400 cells/5microL/well in tissue culture treated 1536-well white wall/solid bottom assay plates (Greiner Bio-One North America, NC, U.S.A.) using a Multidrop Combi 8 channel dispenser (Thermo Fisher, Waltham, MA, USA). 23 nL compounds and controls were transferred using the pin tool (Kalypsys, San Diego, CA, USA) to the assay plates. The assay plates were then incubated at 37 masculineC for a minimum 48 hr. Three microL of Cell Titer Glo solution was added to the plates and incubated at RT in dark for 30 min. Luminescence was read using ViewLux (Perkin Elmer) with 1 sec exposure slow speed, high gain and 2x binning.
On the % scale 0 is the no-effect control and ±100 the full control effect; potency means the concentration at half of the fitted maximal effect.

| SMILES | activity change, negative = growth inhibition | Potency |
| --- | --- | --- |
| COC(=O)Cn1c2ccc(C)cc2c2nc(C)sc21 | -12.8% (inactive) |  |
| COC(=O)c1c(-c2ccc(C)cc2)csc1N | -19.4% (inactive) |  |
| Cc1noc(C)c1-c1nccc(N2CCOCC2)n1 | -3.85% (inactive) |  |
| Cc1cc(C(=O)N/N=C/c2ccc(N3CCOCC3)cc2)c(C)o1 | -28.1% (inactive) |  |
| Cc1ccc(S(=O)(=O)NN=C2CC(C)(C)CC(=O)C2(C)C)cc1 | -14.2% (inactive) |  |
| O=C(CN1C2CCC1CC(NC(=O)C1CC1)C2)NCc1ccccc1 (stereo not given) | 1.04% (inactive) |  |
| COc1ccc(OCC(=O)OCC(=O)Nc2ccc(S(=O)(=O)N3CCCCC3)cc2)cc1 | 3.34% (inactive) |  |
| CCn1cc(C(=O)NCc2ccccc2)c(=O)c2cc(S(=O)(=O)N3CCCCC3)ccc21 |  | 7.31 µM (active) |
| O=C1c2cccc3c([N+](=O)[O-])ccc(c23)C(=O)N1CC1CCCO1 (stereo not given) |  | 5.8 µM (active) |
| CCCCN(CC)CCCNC(=O)c1ccc(CSc2nc3ccncc3[nH]2)cc1 | -13.3% (inactive) |  |
| CCOc1ccc(NC(=O)Cn2c(=O)n(CCCC(=O)NCc3ccc4c(c3)OCO4)c(=O)c3ccccc32)cc1 | 1.6% (inactive) |  |
| O=C1CN(C(=O)COC(=O)C2CC(=O)N(Cc3ccco3)C2)c2ccccc2N1 (stereo not given) | -19.4% (inactive) |  |
| [O-][n+]1ccc(OCc2ccccc2)cc1 | 3.86% (inactive) |  |
| CCOC(=O)C1CCN(S(=O)(=O)c2c(C)noc2C)CC1 | 21.5% (inactive) |  |
| Cc1ccc(C)c(N2CCN(C(=O)CN3C(=O)COc4ccc(S(=O)(=O)N5CCCCCC5)cc43)CC2)c1 |  | 16.4 µM (active) |
| Cc1cc(NC(=O)CCC(=O)N(CC(=O)NCC2CCCO2)c2ccccc2C)no1 (stereo not given) | 1.54% (inactive) |  |
| CC(=NNC(=O)c1ccncc1)c1ccc(Cl)c(Cl)c1 | -27.8% (inactive) |  |
| Cc1ccc(-n2c(SCC(=O)Nc3ncc(Cl)cc3Cl)nc3ccccc32)cc1 |  | 13 µM (active) |
| Cc1ccccc1NC(=O)c1cc(S(=O)(=O)N2CCOCC2)cs1 | -11.8% (inactive) |  |
| O=C1c2ccccc2C(=O)C1c1ccccc1F | -1.5% (inactive) |  |
| CCOC(=O)CSc1nnc(NC(=O)C2CC(=O)N(c3ccc(F)cc3)C2)s1 (stereo not given) | -11.9% (inactive) |  |
| Nc1c(C(=O)OCC(=O)Nc2ccc(OC(F)F)cc2)[nH]c(=O)[nH]c1=O | 2.04% (inactive) |  |
| C=CCNC(=S)NNC(=O)c1cc(Cl)ccc1OC | 3.87% (inactive) |  |
| CCc1ccccc1NC(=O)c1ccc2c(c1)CCN2S(C)(=O)=O | -7.89% (inactive) |  |
| CN(C)C(CNC(=O)Cc1ccc([N+](=O)[O-])cc1)c1ccccc1 (stereo not given) | 0.739% (inactive) |  |
| COc1ccc(CCOC(=O)CNC(=O)c2ccc(Cl)cc2Cl)cc1 | 11.6% (inactive) |  |
| CCOC(=O)C1=C(CNC2CCCCC2)NC(=O)NC1c1cc(C)ccc1C (stereo not given) |  | 20.6 µM (active) |
| Cc1nc2sc(C(=O)c3ccccc3)c(N)c2c2c1CCCC2 |  | 20.6 µM (active) |
| CCN(CC)S(=O)(=O)c1ccc2nc(CSc3nnnn3-c3ccc(O)cc3)[nH]c2c1 | -27.3% (inactive) |  |
| COc1cc(NC(=O)CCn2nc(C)cc2C)cc(OC)c1OC | -13% (inactive) |  |
